Values joined by “and” are separate entries in the source; they are usually repeats but may differ in a detail not shown here. Equal values may be shown once. Compounds without any hit were thinned out: in the full panel of roughly 83,000, 20% have a hit.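 The test compound was applied at a single concentration to cells in 96-well plates for 48 hours, and percent growth was recorded.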 Some compounds were tested as several samples or in several runs, with calls that do not always agree. Active and inactive are the calls of the source. Rule for the calls: active = growth percent below 10; inactive = the rest.
Assays:
Assay in all cases: NCI-60 one-dose screen, 48 h (100 = growth as untreated, 0 = no growth, -100 = all killed)
Conditions in all cases: 10 µM unless noted
SK-MEL-2 melanoma = tested on: SK-MEL-2 melanoma
EKVX NSCLC = tested on: EKVX NSCLC
SN12C renal = tested on: SN12C renal
UO-31 renal = tested on: UO-31 renal
TK-10 renal = tested on: TK-10 renal
ACHN renal = tested on: ACHN renal
CAKI-1 renal = tested on: CAKI-1 renal
A498 renal = tested on: A498 renal
CCRF-CEM leukemia = tested on: CCRF-CEM leukemia
MOLT-4 leukemia = tested on: MOLT-4 leukemia
SR leukemia = tested on: SR leukemia
RPMI-8226 leukemia = tested on: RPMI-8226 leukemia
OVCAR-8 ovarian = tested on: OVCAR-8 ovarian
OVCAR-5 ovarian = tested on: OVCAR-5 ovarian
OVCAR-4 ovarian = tested on: OVCAR-4 ovarian
SK-OV-3 ovarian = tested on: SK-OV-3 ovarian
IGROV1 ovarian = tested on: IGROV1 ovarian
OVCAR-3 ovarian = tested on: OVCAR-3 ovarian
NCI/ADR-RES ovarian = tested on: NCI/ADR-RES ovarian
HS 578T breast = tested on: HS 578T breast

Compound | growth (SK-MEL-2 melanoma) | growth (EKVX NSCLC) | growth (SN12C renal) | growth (UO-31 renal) | growth (TK-10 renal) | growth (ACHN renal) | growth (CAKI-1 renal) | growth (A498 renal) | growth (CCRF-CEM leukemia) | growth (MOLT-4 leukemia) | growth (SR leukemia) | growth (RPMI-8226 leukemia) | growth (OVCAR-8 ovarian) | growth (OVCAR-5 ovarian) | growth (OVCAR-4 ovarian) | growth (SK-OV-3 ovarian) | growth (IGROV1 ovarian) | growth (OVCAR-3 ovarian) | growth (NCI/ADR-RES ovarian) | growth (HS 578T breast)
O=C1OC2(c3ccccc31)c1ccc(O)c(O)c1Oc1c2ccc(O)c1O | 85.1% (inactive) | 105% (inactive) and 128% (inactive) | 98.8% (inactive) and 103% (inactive) | 90.2% (inactive) and 87.8% (inactive) | 105% (inactive) and 101% (inactive) | 101% (inactive) and 113% (inactive) | 104% (inactive) and 114% (inactive) | 114% (inactive) and 97.9% (inactive) | 90.8% (inactive) and 110% (inactive) | 95.4% (inactive) and 121% (inactive) | -17.7% (active) and 101% (inactive) | 113% (inactive) and 109% (inactive) | 107% (inactive) | 92.1% (inactive) and 115% (inactive) | 89.7% (inactive) and 108% (inactive) | 106% (inactive) and 98.8% (inactive) | 117% (inactive) and 124% (inactive) | 98.7% (inactive) and 107% (inactive) | 107% (inactive) and 104% (inactive) | 
Cc1ccc(S(=O)(=O)NCN2C(=O)c3ccccc3C2=O)cc1 | 106% (inactive) | 119% (inactive) | 98% (inactive) | 92.3% (inactive) | 108% (inactive) | 108% (inactive) | 95.1% (inactive) | 111% (inactive) | 91% (inactive) | 93.6% (inactive) | 101% (inactive) | 103% (inactive) | 108% (inactive) | 110% (inactive) | 96.7% (inactive) | 98.4% (inactive) |  | 113% (inactive) | 110% (inactive) | 
O=[N+]([O-])c1ccc2nc3c4ccccc4c4ccccc4c3nc2c1 | 97.6% (inactive) | 81.8% (inactive) | 81.9% (inactive) | 75.3% (inactive) | 67.8% (inactive) | 57.3% (inactive) | 77.9% (inactive) | -39.8% (active) | 63.1% (inactive) | 89.7% (inactive) | 56.6% (inactive) | 59.4% (inactive) | 65.9% (inactive) | 91.7% (inactive) | 8.96% (active) | 100% (inactive) |  | 72.9% (inactive) | 58.9% (inactive) | 79.9% (inactive)
OCCN1CCN(CCO)CC1 | 104% (inactive) and 97.3% (inactive) and 115% (inactive) | 107% (inactive) and 85.1% (inactive) and 114% (inactive) | 98.1% (inactive) and 89.2% (inactive) and 112% (inactive) | 81.9% (inactive) and 89.7% (inactive) and 86.7% (inactive) | 93.6% (inactive) and 107% (inactive) and 108% (inactive) | 99.1% (inactive) and 98% (inactive) and 104% (inactive) | 104% (inactive) and 81.4% (inactive) and 120% (inactive) | 110% (inactive) and 95.5% (inactive) and 101% (inactive) | 99.5% (inactive) and 88.4% (inactive) and 98% (inactive) | 92.9% (inactive) and 96.2% (inactive) and 97.8% (inactive) | 99.5% (inactive) and 117% (inactive) and 98.8% (inactive) | 100% (inactive) and 95.5% (inactive) | 101% (inactive) and 97.4% (inactive) | 111% (inactive) and 91.2% (inactive) and 105% (inactive) | 124% (inactive) and 97.7% (inactive) |  | 113% (inactive) and 90.8% (inactive) and 112% (inactive) | 119% (inactive) and 108% (inactive) and 109% (inactive) | 100% (inactive) and 94% (inactive) and 120% (inactive) | 106% (inactive) and 98.7% (inactive) and 112% (inactive)
Nc1cc(-c2cccc(OC(F)(F)F)c2)nc2ccc(N3CCCC3)cc12 | 11.9% (inactive) and 37.9% (inactive) and 12.2% (inactive) | 30.1% (inactive) and 29.9% (inactive) and 38.4% (inactive) | 25.8% (inactive) and 27.9% (inactive) and 25.9% (inactive) | -6.86% (active) and 12.7% (inactive) and 14.1% (inactive) | 46.7% (inactive) and 44.3% (inactive) and 40.9% (inactive) | 27.4% (inactive) and 28.9% (inactive) and 26.3% (inactive) | 30.7% (inactive) and 35.3% (inactive) and 41.7% (inactive) | 19.9% (inactive) and 22.5% (inactive) and -7.01% (active) | -15.1% (active) and 2.73% (active) and 4.3% (active) | 10.7% (inactive) and 12.7% (inactive) and 12.8% (inactive) | -22.2% (active) and -23.6% (active) and -23.8% (active) | 4.74% (active) and 17.6% (inactive) and 10.6% (inactive) | 11.4% (inactive) and 13.7% (inactive) and 7.39% (active) |  | 52.5% (inactive) and 55.2% (inactive) and 56.6% (inactive) | 36% (inactive) and 5.93% (active) | 23.7% (inactive) and 25.6% (inactive) and 24.4% (inactive) | 4.65% (active) and 2.53% (active) and -33% (active) | 5.44% (active) and 3.14% (active) and 11.7% (inactive) | -0.422% (active) and 13.7% (inactive) and 27.5% (inactive)
CC(=O)Nc1ccc2cc3ccc(NC(C)=O)cc3nc2c1 | 95.9% (inactive) and 108% (inactive) | 80.6% (inactive) and 78.4% (inactive) | 52.6% (inactive) and 52.2% (inactive) | 79% (inactive) and 76% (inactive) | 136% (inactive) and 119% (inactive) | 79.1% (inactive) and 58.4% (inactive) | 45.9% (inactive) and 97.2% (inactive) | 115% (inactive) and 113% (inactive) | 78.9% (inactive) and 104% (inactive) | 54.9% (inactive) and 74.7% (inactive) | 72.3% (inactive) | 54.5% (inactive) and 94.8% (inactive) | 88.7% (inactive) and 85.6% (inactive) | 89.2% (inactive) and 63.4% (inactive) | 87.1% (inactive) and 98.3% (inactive) |  |  | 85.8% (inactive) and 99.2% (inactive) | 99.9% (inactive) and 97.7% (inactive) | 84.3% (inactive) and 87.3% (inactive)
ClC/C=C/CSc1ncnc2nc[nH]c12 | 5.9% (active) and 112% (inactive) | 105% (inactive) and 104% (inactive) | 105% (inactive) and 100% (inactive) | 85.9% (inactive) and 87.1% (inactive) | 108% (inactive) | 103% (inactive) and 99.2% (inactive) | 106% (inactive) and 111% (inactive) | 91.4% (inactive) and 117% (inactive) | 90.7% (inactive) | 93.7% (inactive) and 85.3% (inactive) | 74.4% (inactive) | 98.7% (inactive) | 106% (inactive) |  | 108% (inactive) and 99% (inactive) | 95% (inactive) and 107% (inactive) | 113% (inactive) and 101% (inactive) | 119% (inactive) and 114% (inactive) | 106% (inactive) and 108% (inactive) | 105% (inactive) and 119% (inactive)
CC12CCC(CC1)C(C)(C)O2 | 90.7% (inactive) | 97.6% (inactive) | 103% (inactive) | 87.4% (inactive) | 93.8% (inactive) | 104% (inactive) | 91.4% (inactive) | 92.7% (inactive) | 92.4% (inactive) | 103% (inactive) | 88.8% (inactive) | 103% (inactive) | 111% (inactive) |  | 113% (inactive) | 104% (inactive) |  | 121% (inactive) | 108% (inactive) | 102% (inactive)
CCCCCCCCCCCCCCCc1cc(O)ccc1N | 105% (inactive) and 106% (inactive) | 86.6% (inactive) and 85.6% (inactive) | 51.2% (inactive) and 62.2% (inactive) | -59.8% (active) and 20.5% (inactive) | 123% (inactive) and 98.3% (inactive) | 90% (inactive) and 76.8% (inactive) | 68.2% (inactive) and 1.52% (active) | 133% (inactive) and 122% (inactive) | 5.23% (active) and -6.89% (active) | -1.13% (active) and -2.69% (active) | 74.7% (inactive) and 37.7% (inactive) | 39.9% (inactive) and 10.3% (inactive) | 87.8% (inactive) and 87.1% (inactive) |  | 65.2% (inactive) and -19.7% (active) | 89.2% (inactive) and 69% (inactive) | 16.5% (inactive) and 45.2% (inactive) | 66.8% (inactive) and 50.9% (inactive) | 72.1% (inactive) and 49.7% (inactive) | 107% (inactive) and 95.2% (inactive)

From PubChem BioAssay (NCI)
